In PubChem BioAssay (NCI):
Where “and” joins values, the source holds several entries; their conditions need not be identical. Equal values may be shown once. The panel holds about 79,000 compounds, 15% with a hit somewhere; the sample as a whole holds those more often. Some compounds were tested as several samples or in several runs, with calls that do not always agree. Calls of active or inactive are those of the source. Cut-off read from the data, not from the text of the source: active = growth inhibition above about 70%; inactive = the rest.

Test: NCI Yeast Anticancer Drug Screen. Data for the rad50 strain (AID 155);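 note: 0% = growth of vehicle-only cultures of the same strain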
Details: S. cerevisiae rad50 strain growth inhibition; at 5.0 µM (retest, dose inferred, filed as 0.5); stronger effect = higher value
Summary of the method: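 Vehicle-treated cultures provide the reference for the growth inhibition reported for compound-exposed, repair-deficient yeast.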

Row | SMILES | growth inhibition
1 | COc1ccc(/C=C2\CCc3ccccc3C2=O)cc1OC | 36% (inactive)
2 | CC(C)c1ccc(O)c(=O)cc1 | 6% (inactive) and 0% (inactive)
3 | OCC(O)C(O)C(O)C(O)c1nc2ccccc2[nH]1 (configuration not stated) | -2% (inactive) and -4% (inactive)
4 | CC(=O)CC[N+](C)(C)C | 31% (inactive)
5 | O=C(O)[C@H]1[C@@H](C2CCCCC2)O[C@@H](C2CCCCC2)O[C@H]1C(F)(F)F | -46% (inactive)
6 | CN(NC(=O)/C(=C/C=C/c1ccccc1)NC(=O)c1ccccc1)C1=C(Cl)C(=O)[N+](c2ccccc2)=CC1 | -3% (inactive)
7 | CCCCOc1ccc(Nc2c3ccccc3nc3ccccc23)cc1 | 50% (inactive)
8 | N#C/C(=C1C=C/C(=N\O)C(Cl)=C\1)c1ccccc1 | 24% (inactive)
9 | COc1cccc2c1C(=O)c1c(O)c3c(c(O)c1C2=O)CC(O)(C(=O)CO)CC3OC1CC(N)C(O)C(C)O1 (configuration not stated) | 13% (inactive) and 24% (inactive) and 34% (inactive)
10 | COc1ccc(C(=O)OCCc2ccccc2)cc1 | -3% (inactive)
11 | Cc1c2ccncc2c(C)c2c1oc1ccccc12 | 92% (active)
12 | CCCC#CCOC(=O)c1cc([N+](=O)[O-])cc([N+](=O)[O-])c1 | 88% (active)
13 | Nc1nc(Nc2ccccc2)nc(Nc2ccccc2)n1 | 4% (inactive)
14 | COc1ccc(/C=C2\S/C(=N/Nc3nc(-c4ccccc4)cs3)NC2=O)cc1OC | -4% (inactive)
15 | CCCCCCCCCCCC[N+](C)(C)Cc1ccccc1 (tested in a mixture with another compound) | 79% (active) and 69% (inactive) and 58% (inactive)
16 | CC(O)CN1C(=O)c2cccc3cc([N+](=O)[O-])cc(c23)C1=O (configuration not stated) | 56% (inactive)
17 | Cc1cc(SC#N)ccc1O | 13% (inactive) and 4% (inactive) and -2% (inactive)
18 | Cn1c(COc2ccc(/C=N/NC(=O)CCC(=O)N/N=C/c3ccc(OCc4c[n+]5ccccc5n4C)cc3)cc2)c[n+]2ccccc12 | -11% (inactive)

Row | SMILES | growth inhibition
19 | COC1=C(N=[N+]=[N-])C(=O)c2ncccc2C1=O | 86% (active)
20 | CCN(CC)c1ccc(N=Nc2cc(S(=O)(=O)O)ccc2O)c(O)c1 | 56% (inactive)
21 | O=C1C(C(O)(C(F)(F)F)C(F)(F)F)CCC1C(O)(C(F)(F)F)C(F)(F)F (configuration not stated) | 2% (inactive)
22 | COc1nc(N)c(N=CC(OC(C)=O)C(OC(C)=O)C(COC(C)=O)OC(C)=O)c(=O)n1C (configuration not stated) | -3% (inactive) and -10% (inactive) and 6% (inactive)
23 | CN(C)CCNC(=O)c1cccc2nc3c(ccc4ccccc43)nc12 | 13% (inactive)
24 | O=S(=O)(CCC[C@H]1[C@@H](CCOCc2ccccc2)C2CCCN1O2)c1ccccc1 (some centres not stated) | -9% (inactive)
25 | CCC(C)/C(C)=N/NC(N)=O (configuration not stated) | -7% (inactive)
26 | Nc1c([N+](=O)[O-])cc2c3c(cccc13)CC2 | 3% (inactive)
27 | CC1=Cc2ccc(C)cc2C(=O)C1=O | 31% (inactive)
28 | C=Cc1c(C)c(O)cc2c1-c1ccc(O)c(C)c1CC2 | 46% (inactive)
29 | NCC(O)CSCc1ccc(Cl)cc1 (configuration not stated) | 5% (inactive)
30 | C[n+]1c(-c2ccc(NC(=O)c3ccc(C(=O)Nc4ccc(-c5cn6ccccc6[n+]5C)cc4)cc3)cc2)cn2ccccc21 | 16% (inactive)
31 | Nc1ccccc1SSc1ccccc1N | 27% (inactive) and 9% (inactive) and 56% (inactive)
32 | CCCCCCCCCCCC[N+](C)(C)C | -9% (inactive) and -3% (inactive) and 12% (inactive)
33 | CNC(=O)OCc1c(COC(=O)NC)c(C)n(-c2ccc(Cl)c(Cl)c2)c1C | 25% (inactive)
34 | [O-]c1c2cc(-[n+]3c(-c4ccccc4)cc(-c4ccccc4)cc3-c3ccccc3)cc1COCCOCCOCCOCCOC2 | -5% (inactive)
35 | C[Si](C)(C)Cc1ccccc1C(=O)O | 2% (inactive)

Same assay, conditions: S. cerevisiae rad50 strain growth inhibition; at 11.0 µM; stronger effect = higher value

Row | SMILES | growth inhibition
36 | COc1ccc(/C=C2\CCc3ccccc3C2=O)cc1OC | -1% (inactive)
37 | CC(=O)CC[N+](C)(C)C | -4% (inactive)
38 | O=C(O)[C@H]1[C@@H](C2CCCCC2)O[C@@H](C2CCCCC2)O[C@H]1C(F)(F)F | -19% (inactive)
39 | CN(NC(=O)/C(=C/C=C/c1ccccc1)NC(=O)c1ccccc1)C1=C(Cl)C(=O)[N+](c2ccccc2)=CC1 | 34% (inactive)
40 | CCCCOc1ccc(Nc2c3ccccc3nc3ccccc23)cc1 | 93% (active)
41 | N#C/C(=C1C=C/C(=N\O)C(Cl)=C\1)c1ccccc1 | 8% (inactive)
42 | COc1ccc(C(=O)OCCc2ccccc2)cc1 | 1% (inactive)
43 | Cc1c2ccncc2c(C)c2c1oc1ccccc12 | 94% (active)
44 | CCCC#CCOC(=O)c1cc([N+](=O)[O-])cc([N+](=O)[O-])c1 | 98% (active)
45 | Nc1nc(Nc2ccccc2)nc(Nc2ccccc2)n1 | -6% (inactive)
46 | COc1ccc(/C=C2\S/C(=N/Nc3nc(-c4ccccc4)cs3)NC2=O)cc1OC | 96% (active)
47 | CC(O)CN1C(=O)c2cccc3cc([N+](=O)[O-])cc(c23)C1=O (configuration not stated) | 75% (active)
48 | Cn1c(COc2ccc(/C=N/NC(=O)CCC(=O)N/N=C/c3ccc(OCc4c[n+]5ccccc5n4C)cc3)cc2)c[n+]2ccccc12 | 1% (inactive)
49 | COC1=C(N=[N+]=[N-])C(=O)c2ncccc2C1=O | 93% (active)
50 | CCN(CC)c1ccc(N=Nc2cc(S(=O)(=O)O)ccc2O)c(O)c1 | -33% (inactive)
51 | O=C1C(C(O)(C(F)(F)F)C(F)(F)F)CCC1C(O)(C(F)(F)F)C(F)(F)F (configuration not stated) | -22% (inactive)
52 | CN(C)CCNC(=O)c1cccc2nc3c(ccc4ccccc43)nc12 | 67% (inactive)
53 | O=S(=O)(CCC[C@H]1[C@@H](CCOCc2ccccc2)C2CCCN1O2)c1ccccc1 (some centres not stated) | -13% (inactive)
54 | CCC(C)/C(C)=N/NC(N)=O (configuration not stated) | 0% (inactive)
55 | Nc1c([N+](=O)[O-])cc2c3c(cccc13)CC2 | 79% (active)
56 | CC1=Cc2ccc(C)cc2C(=O)C1=O | 53% (inactive)
57 | C=Cc1c(C)c(O)cc2c1-c1ccc(O)c(C)c1CC2 | 12% (inactive)
58 | NCC(O)CSCc1ccc(Cl)cc1 (configuration not stated) | 2% (inactive)
59 | C[n+]1c(-c2ccc(NC(=O)c3ccc(C(=O)Nc4ccc(-c5cn6ccccc6[n+]5C)cc4)cc3)cc2)cn2ccccc21 | 17% (inactive)
60 | CNC(=O)OCc1c(COC(=O)NC)c(C)n(-c2ccc(Cl)c(Cl)c2)c1C | -16% (inactive)
61 | [O-]c1c2cc(-[n+]3c(-c4ccccc4)cc(-c4ccccc4)cc3-c3ccccc3)cc1COCCOCCOCCOCCOC2 | 0% (inactive)
62 | C[Si](C)(C)Cc1ccccc1C(=O)O | 4% (inactive)
